Test [1] can be described thus: ATG_NFI_CIS: Attagene CIS-FACTORIAL HepG2 Assay for human Nuclear Factor I (NFI) (AID 2282989). Particulars: HepG2 cis-regulatory reporter, NFI response element transcription; actives raise or lower the signal. In short, it runs like this: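 Multiplexed cis-reporter system in human HepG2 cells reports native TF activity as reporter mRNA induction 24 h post-dose. Fragments labelled with 6-FAM, HpaI-digested and resolved by capillary electrophoresis; activity fitted both directions versus DMSO.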

The target in test [2] is Myc proto-oncogene protein (Homo sapiens) (UniProt P01106). Put plainly: ATG_Myc_CIS: Attagene CIS-FACTORIAL HepG2 Assay for human Myelocytomatosis (Myc) Proto-Oncogene Transcription Factor (AID 2282990). Particulars: HepG2, Attagene cis-reporter transcription factor activity; actives raise or lower the signal. In a few lines:
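After 24 h chemical treatment of HepG2 cells carrying multiplexed cis-regulated reporter constructs, reporter transcripts quantified by RT-PCR and capillary electrophoresis of fluorescent fragments. Gain or loss fitted against DMSO baseline.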

Test [3] can be described thus: ATG_NF_kB_CIS: Attagene CIS-FACTORIAL HepG2 Assay for human Nuclear Factor Kappa B (NF-kB) (AID 2282991). Particulars: HepG2 Attagene cis-factorial NF-kB reporter mRNA; actives raise or lower the signal. In a few lines:
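HepG2 cells transfected with cis-promoter-driven reporter units, so endogenous transcription factor activity is measured. Reporter mRNA quantified 24 h after dosing by RT-PCR and capillary electrophoresis, with bidirectional fitting against DMSO.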

A short description of test [4]: ATG_NRF2_ARE_CIS: Attagene CIS-FACTORIAL HepG2 Assay for human Nuclear Factor Erythroid 2 Related Factor 2 (NFR2) response to Antioxidant Response Elements (ARE) (AID 2282992).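 As to AC50: reporter mRNA level measured by RT-PCR and capillary electrophoresis fluorescence.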 Particulars: HepG2 Attagene ARE/NRF2 reporter, transcription factor activity; actives raise or lower the signal. In short, it runs like this:
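Cis-factorial assay: transfected HepG2 reporter library, 24 h dosing, mRNA readout via RT-PCR/CE; DMSO-referenced bidirectional analysis.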

Test [5] can be described thus: ATG_Oct_MLP_CIS: Attagene CIS-FACTORIAL HepG2 Assay for human Octamer-Binding Transcription Factor (Oct) (AID 2282993). Particulars: HepG2 Attagene cis-factorial Oct reporter, mRNA; actives raise or lower the signal. In a few lines: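 After 24 h compound exposure, transfected HepG2 cells were lysed for total RNA; reporter-specific cDNA was PCR-amplified, fluorescently labelled and sized by capillary electrophoresis. Bidirectional curve fitting used DMSO as baseline.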

Test [6] concerns the target Cellular tumor antigen p53 (Homo sapiens) (UniProt P04637). Kind of test: ATG_p53_CIS: Attagene CIS-FACTORIAL HepG2 Assay for human p53 Transcription Factor (AID 2282994). As to conditions: HepG2 p53 cis-element reporter, Attagene mRNA; actives raise or lower the signal. In a few lines:
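Using HepG2 hepatoma cells carrying cis-acting multiplexed reporters, mRNA induction is detected after a 24 h exposure. Gain- and loss-of-signal responses are fitted relative to DMSO-treated cells.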

Test [7] can be described thus: BSK_3C_TissueFactor: BioMAP Diversity Plus: 3C Assay for Tissue Factor Biomarker Activity (AID 2282997). As to conditions: BioMAP 3C HUVEC, tissue factor biomarker readout; actives raise or lower the signal. In short, it runs like this: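 Primary human umbilical vein endothelial cells in the 3C system were exposed to test chemical for 24 h, then Tissue Factor measured by ELISA. Activity was fitted bidirectionally against DMSO as negative control and baseline.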

The nature of test [8]: BSK_3C_uPAR: BioMAP Diversity Plus: 3C Assay for Urokinase-type plasminogen activator receptor (uPAR) Biomarker Activity (AID 2282998). As to conditions: BioMAP 3C HUVEC, uPAR biomarker ELISA; actives raise or lower the signal. In short, it runs like this:
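Values derive from bidirectional curve fitting relative to DMSO, which served as baseline of activity. uPAR was measured by ELISA in human umbilical vein endothelial primary cultures 24 h after compound addition.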
For orientation: In an ELISA, binding on a coated surface is turned into a signal by an enzyme label.

Test [9] is described as follows: BSK_3C_VCAM1: BioMAP Diversity Plus: 3C Assay for Vascular cell adhesion molecule 1 (VCAM1) Biomarker Activity (AID 2282999). As to conditions: BioMAP 3C HUVEC, VCAM1 ELISA, cytokine-stimulated; actives raise or lower the signal. In short, it runs like this:
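Endothelial cells from human umbilical vein are treated with test chemical. At 24 h, VCAM-1 is measured by ELISA, and responses in either direction are fitted relative to DMSO.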

The nature of test [10]: BSK_4H_Eotaxin3: BioMAP Diversity Plus: 4H Assay for Eotaxin 3 Biomarker Activity (AID 2283000).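 As to outcome: CCL26 protein level quantified by ELISA in parallel with SRB cytotoxicity check.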 As to conditions: primary human endothelial cells (HUVEC); actives raise or lower the signal. In a few lines: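 HUVEC, 24 h post-dose, ELISA for Eotaxin-3/CCL26. Gain or loss of signal fitted bidirectionally vs DMSO baseline.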
Test [11] concerns the target human Peroxisome Proliferator-activated Receptor alpha (PPARa), PPARA (gene 5465) (UniProt Q07869). Put plainly: ATG_PPARa_TRANS: Attagene TRANS-FACTORIAL HepG2 Assay for human Peroxisome Proliferator-activated Receptor alpha (PPARa) (AID 2283001; active = hit-call score of the fitted dose curve at least 0.9, where 1 is the maximum;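 as to AC50: potency for gain of reporter signal over DMSO so agonist or activator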). In short, it runs like this: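 Reporter transcripts from GAL4-UAS units in transfected HepG2 were quantified 24 h after dosing. Detection used reverse transcription, PCR, fluorescent primer extension and capillary electrophoresis, with DMSO as baseline.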

Read-out in test [12]: Intercellular Adhesion Molecule 1 (ICAM1), ICAM1 (gene 3383)
Kind of test: BSK_3C_ICAM1: BioMAP Diversity Plus: 3C Assay for Intercellular Adhesion Molecule 1 (ICAM1) Biomarker Activity (AID 2283003). As to conditions: primary human endothelial cells (HUVEC); actives raise or lower the signal. In a few lines: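 Human vascular endothelial primary cells, 3C conditions, 24 h treatment. ICAM-1 by ELISA.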

For test [13], the target named is human Retinoic Acid Receptor beta (RARb), RARB (gene 5915) (UniProt P10826). Kind of test: ATG_RARb_TRANS: Attagene TRANS-FACTORIAL HepG2 Assay for human Retinoic Acid Receptor beta (AID 2283004; active = hit-call score of the fitted dose curve at least 0.9, where 1 is the maximum). In short, it runs like this: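 HepG2 cells transiently transfected with multiplexed GAL4-UAS reporter units expressing chimeric NR–Gal4 fusions; 24 h compound exposure. Reporter mRNA quantified by RT-PCR, 6-FAM labelling, HpaI digestion and capillary electrophoresis; gain-of-signal fitted against DMSO baseline.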
Sequence of human Retinoic Acid Receptor beta (RARb), RARB (gene 5915) (P10826 whole entry, looked up, the tested form may be a part): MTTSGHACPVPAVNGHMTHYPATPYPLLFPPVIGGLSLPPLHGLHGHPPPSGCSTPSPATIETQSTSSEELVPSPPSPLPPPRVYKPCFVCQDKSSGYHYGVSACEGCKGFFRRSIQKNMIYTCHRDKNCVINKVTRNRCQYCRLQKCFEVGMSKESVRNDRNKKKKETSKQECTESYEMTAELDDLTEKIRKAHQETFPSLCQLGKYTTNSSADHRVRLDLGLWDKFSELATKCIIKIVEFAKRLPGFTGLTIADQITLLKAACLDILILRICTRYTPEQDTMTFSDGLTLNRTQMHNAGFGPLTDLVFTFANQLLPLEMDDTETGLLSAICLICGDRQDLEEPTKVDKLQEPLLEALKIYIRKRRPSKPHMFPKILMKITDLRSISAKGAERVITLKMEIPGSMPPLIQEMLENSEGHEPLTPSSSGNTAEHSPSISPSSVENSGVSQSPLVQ

Test [14] is described as follows: BSK_3C_Proliferation: Cell Proliferation Assessment in the BioMAP Diversity Plus: 3C Assay (AID 2283006).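 As to AC50: potency may reflect either rise or fall in cell number versus DMSO.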 As to conditions: primary human endothelial cells (HUVEC). In a few lines:
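Proliferation of human vascular endothelial primary cells after 48 h dosing, quantified as SRB-stained protein at 560 nm relative to DMSO.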

Test [15] addresses Peroxisome proliferator-activated receptor gamma (Homo sapiens) (UniProt P37231). Put plainly: ATG_PPARg_TRANS: Attagene TRANS-FACTORIAL HepG2 Assay for human Peroxisome Proliferator-activated Receptor-gamma (PPARg) (AID 2283007; active = hit-call score of the fitted dose curve at least 0.9, where 1 is the maximum). In a few lines:
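HepG2 cells are transiently transfected with GAL4-UAS reporter units driven by chimeric NR-Gal4 fusions and dosed for 24 h. Reporter mRNA is quantified by RT-PCR, 6-FAM labelling, HpaI digestion and capillary electrophoresis. Induction is scored against DMSO.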

For test [16], the target named is Retinoic acid receptor alpha (Homo sapiens) (UniProt P10276). Kind of test: ATG_RARa_TRANS: Attagene TRANS-FACTORIAL HepG2 Assay for human Retinoic Acid Receptor alpha (RARa) (AID 2283005; active = hit-call score of the fitted dose curve at least 0.9, where 1 is the maximum). In short, it runs like this:
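Reporter transcripts, measured by RT-PCR with fluorescent labeling and capillary electrophoresis after 24 h dosing, reflect activity of an exogenous human RARa–GAL4 fusion in transiently transfected HepG2. Fitted for increase relative to DMSO.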

Test [17] addresses Nuclear receptor subfamily 1 group I member 2 (Homo sapiens) (UniProt O75469). Kind of test: ATG_PXR_TRANS: Attagene TRANS-FACTORIAL HepG2 Assay for human Pregnane X Receptor (PXR) (AID 2283008; active = hit-call score of the fitted dose curve at least 0.9, where 1 is the maximum). In a few lines: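 Fluorescence intensity of FAM-labelled, HpaI-digested reporter amplicons, separated by capillary electrophoresis, quantifies induction. HepG2 cells with PXR-Gal4 trans-reporter system were exposed 24 h; DMSO defines baseline.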

In test [18] the target is human Retinoic Acid Receptor gamma (RARg), RARG (gene 5916) (UniProt P13631). Put plainly: ATG_RARg_TRANS: Attagene TRANS-FACTORIAL HepG2 Assay for human Retinoic Acid Receptor gamma (RARg) (AID 2283009; active = hit-call score of the fitted dose curve at least 0.9, where 1 is the maximum;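 as to AC50: AC50 is for reporter induction above DMSO meaning RARg activation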). In short, it runs like this: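 HepG2, RARg-GAL4 TRANS system, 24 h exposure; reporter mRNA by RT-PCR + CE fluorescence; increase over DMSO.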
Sequence of human Retinoic Acid Receptor gamma (RARg), RARG (gene 5916) (P13631 whole entry, looked up, the tested form may be a part): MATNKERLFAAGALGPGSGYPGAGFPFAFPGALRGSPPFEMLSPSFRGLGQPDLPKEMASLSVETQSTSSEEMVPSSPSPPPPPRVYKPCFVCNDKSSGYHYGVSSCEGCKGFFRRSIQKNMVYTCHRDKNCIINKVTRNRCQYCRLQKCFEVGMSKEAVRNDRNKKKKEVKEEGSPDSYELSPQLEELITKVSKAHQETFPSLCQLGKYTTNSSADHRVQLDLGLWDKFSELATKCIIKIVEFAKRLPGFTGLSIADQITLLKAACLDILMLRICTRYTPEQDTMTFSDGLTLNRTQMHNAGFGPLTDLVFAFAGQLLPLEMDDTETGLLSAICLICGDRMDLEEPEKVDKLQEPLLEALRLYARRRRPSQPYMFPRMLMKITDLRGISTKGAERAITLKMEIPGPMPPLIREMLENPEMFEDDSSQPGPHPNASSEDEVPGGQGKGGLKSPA
Test [19] has as its target human Peroxisome Proliferator-activated Receptor delta (PPARd), PPARD (gene 5467) (UniProt Q03181). Kind of test: ATG_PPARd_TRANS: Attagene TRANS-FACTORIAL HepG2 Assay for human Peroxisome Proliferator-activated Receptor delta (PPARd) (AID 2283002; active = hit-call score of the fitted dose curve at least 0.9, where 1 is the maximum). In short, it runs like this:
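Read-out is induced reporter mRNA, quantified by RT-PCR with fluorescent labelling and capillary electrophoresis after 24 h dosing. Cells are HepG2 transiently carrying multiple GAL4-UAS reporter units driven by exogenous NR-GAL4 chimeras; DMSO serves as baseline.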

The target of test [20] is human RAR-related Orphan Receptor beta (RORb), RORB (gene 6096) (UniProt Q92753). Put plainly: ATG_RORb_TRANS: Attagene TRANS-FACTORIAL HepG2 Assay for human RAR-related Orphan Receptor beta (RORb) (AID 2283010; active = hit-call score of the fitted dose curve at least 0.9, where 1 is the maximum). In short, it runs like this:
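In this TRANS-format test, human HepG2 cells express chimeric NR-Gal4 fusion proteins driving GAL4-UAS reporters. After 24 h dosing, reporter transcripts are measured by fluorescent RT-PCR/capillary electrophoresis, with DMSO as negative control.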

Where “and” joins values, the source holds several entries; their conditions need not be identical. Equal entries are not always repeated. Results filed as inconclusive are left out. A structure can be active in one record and inactive in another. Calls of active or inactive are those of the source. The calls were made as follows, unless noted: active = hit-call score of the fitted dose curve at least 0.9, where 1 is the maximum; inactive = score below 0.9.

Sequence of Peroxisome proliferator-activated receptor gamma (Homo sapiens) (P37231 whole entry, looked up, the tested form may be a part): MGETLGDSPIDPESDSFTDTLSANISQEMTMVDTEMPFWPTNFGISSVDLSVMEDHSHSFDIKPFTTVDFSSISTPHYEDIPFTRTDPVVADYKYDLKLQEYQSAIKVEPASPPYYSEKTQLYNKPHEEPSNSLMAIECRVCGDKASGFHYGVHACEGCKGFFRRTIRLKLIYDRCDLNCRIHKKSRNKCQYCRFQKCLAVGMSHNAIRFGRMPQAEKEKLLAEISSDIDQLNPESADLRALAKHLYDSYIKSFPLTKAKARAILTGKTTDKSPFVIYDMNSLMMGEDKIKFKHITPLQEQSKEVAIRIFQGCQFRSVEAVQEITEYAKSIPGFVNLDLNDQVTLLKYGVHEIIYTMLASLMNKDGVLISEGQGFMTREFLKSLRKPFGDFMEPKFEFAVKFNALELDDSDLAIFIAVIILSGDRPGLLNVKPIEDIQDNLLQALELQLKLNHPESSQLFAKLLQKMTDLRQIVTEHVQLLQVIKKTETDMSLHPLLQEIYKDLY
Sequence of Cellular tumor antigen p53 (Homo sapiens) (P04637 whole entry, looked up): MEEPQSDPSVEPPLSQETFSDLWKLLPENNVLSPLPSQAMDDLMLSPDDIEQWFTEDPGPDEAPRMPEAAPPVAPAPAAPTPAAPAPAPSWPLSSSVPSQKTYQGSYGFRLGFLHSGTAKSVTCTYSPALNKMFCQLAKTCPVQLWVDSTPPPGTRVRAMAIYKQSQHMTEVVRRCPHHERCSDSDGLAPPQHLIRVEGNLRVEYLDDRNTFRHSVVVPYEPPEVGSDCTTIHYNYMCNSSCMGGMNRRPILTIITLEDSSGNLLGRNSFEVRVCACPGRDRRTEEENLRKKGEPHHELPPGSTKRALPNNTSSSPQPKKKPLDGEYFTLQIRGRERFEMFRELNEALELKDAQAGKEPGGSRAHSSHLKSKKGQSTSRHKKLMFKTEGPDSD
Sequence of Nuclear receptor subfamily 1 group I member 2 (Homo sapiens) (O75469 whole entry, looked up, the tested form may be a part): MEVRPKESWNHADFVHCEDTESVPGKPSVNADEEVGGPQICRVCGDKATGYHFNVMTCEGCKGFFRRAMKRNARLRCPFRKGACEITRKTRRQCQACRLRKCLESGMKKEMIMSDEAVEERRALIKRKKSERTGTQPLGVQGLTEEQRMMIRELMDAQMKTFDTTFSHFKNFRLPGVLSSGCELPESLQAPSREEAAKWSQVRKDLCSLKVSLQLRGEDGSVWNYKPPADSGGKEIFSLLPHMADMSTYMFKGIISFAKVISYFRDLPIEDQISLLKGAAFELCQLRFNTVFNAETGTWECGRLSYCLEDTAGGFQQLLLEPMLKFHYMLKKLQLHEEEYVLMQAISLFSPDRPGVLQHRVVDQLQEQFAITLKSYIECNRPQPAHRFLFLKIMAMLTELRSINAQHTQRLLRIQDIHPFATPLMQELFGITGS
Sequence of human RAR-related Orphan Receptor beta (RORb), RORB (gene 6096) (Q92753 whole entry, looked up, the tested form may be a part): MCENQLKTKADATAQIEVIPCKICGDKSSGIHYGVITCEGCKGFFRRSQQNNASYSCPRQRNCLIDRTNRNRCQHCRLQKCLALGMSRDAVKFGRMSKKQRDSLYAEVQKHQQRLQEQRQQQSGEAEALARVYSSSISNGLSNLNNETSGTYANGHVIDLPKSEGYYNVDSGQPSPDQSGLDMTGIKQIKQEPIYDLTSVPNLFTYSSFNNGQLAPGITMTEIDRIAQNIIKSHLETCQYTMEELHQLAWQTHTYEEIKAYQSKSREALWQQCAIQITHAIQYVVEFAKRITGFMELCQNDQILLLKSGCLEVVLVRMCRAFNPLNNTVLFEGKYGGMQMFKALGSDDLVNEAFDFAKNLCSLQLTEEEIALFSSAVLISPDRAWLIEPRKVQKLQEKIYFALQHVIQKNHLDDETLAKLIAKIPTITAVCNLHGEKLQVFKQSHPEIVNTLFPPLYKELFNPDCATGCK
Sequence of Retinoic acid receptor alpha (Homo sapiens) (P10276 whole entry, looked up, the tested form may be a part): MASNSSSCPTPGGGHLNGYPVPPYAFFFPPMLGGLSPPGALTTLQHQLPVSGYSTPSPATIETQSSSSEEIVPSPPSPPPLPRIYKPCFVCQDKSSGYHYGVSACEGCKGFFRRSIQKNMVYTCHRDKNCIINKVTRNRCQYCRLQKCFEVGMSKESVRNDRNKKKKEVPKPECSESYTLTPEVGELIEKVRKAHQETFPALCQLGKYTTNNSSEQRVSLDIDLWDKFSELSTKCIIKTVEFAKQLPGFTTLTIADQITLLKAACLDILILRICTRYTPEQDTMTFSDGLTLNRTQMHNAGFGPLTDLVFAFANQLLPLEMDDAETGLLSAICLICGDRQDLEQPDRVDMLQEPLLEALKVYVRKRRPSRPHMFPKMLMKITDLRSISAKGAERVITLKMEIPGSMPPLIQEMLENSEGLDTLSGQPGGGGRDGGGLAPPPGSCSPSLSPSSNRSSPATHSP
Sequence of Myc proto-oncogene protein (Homo sapiens) (P01106 whole entry, looked up, the tested form may be a part): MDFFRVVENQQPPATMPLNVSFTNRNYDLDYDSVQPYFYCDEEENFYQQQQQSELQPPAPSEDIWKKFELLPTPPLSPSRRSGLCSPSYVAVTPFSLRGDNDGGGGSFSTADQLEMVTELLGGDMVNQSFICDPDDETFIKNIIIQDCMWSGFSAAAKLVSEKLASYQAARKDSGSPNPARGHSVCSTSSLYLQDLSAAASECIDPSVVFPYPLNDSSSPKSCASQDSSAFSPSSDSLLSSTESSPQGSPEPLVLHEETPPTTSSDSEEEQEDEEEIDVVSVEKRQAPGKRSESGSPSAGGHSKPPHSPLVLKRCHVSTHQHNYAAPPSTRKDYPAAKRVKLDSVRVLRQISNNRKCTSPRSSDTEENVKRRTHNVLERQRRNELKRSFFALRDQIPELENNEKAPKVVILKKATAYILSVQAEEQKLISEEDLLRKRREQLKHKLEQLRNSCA
Sequence of human Peroxisome Proliferator-activated Receptor alpha (PPARa), PPARA (gene 5465) (Q07869 whole entry, looked up, the tested form may be a part): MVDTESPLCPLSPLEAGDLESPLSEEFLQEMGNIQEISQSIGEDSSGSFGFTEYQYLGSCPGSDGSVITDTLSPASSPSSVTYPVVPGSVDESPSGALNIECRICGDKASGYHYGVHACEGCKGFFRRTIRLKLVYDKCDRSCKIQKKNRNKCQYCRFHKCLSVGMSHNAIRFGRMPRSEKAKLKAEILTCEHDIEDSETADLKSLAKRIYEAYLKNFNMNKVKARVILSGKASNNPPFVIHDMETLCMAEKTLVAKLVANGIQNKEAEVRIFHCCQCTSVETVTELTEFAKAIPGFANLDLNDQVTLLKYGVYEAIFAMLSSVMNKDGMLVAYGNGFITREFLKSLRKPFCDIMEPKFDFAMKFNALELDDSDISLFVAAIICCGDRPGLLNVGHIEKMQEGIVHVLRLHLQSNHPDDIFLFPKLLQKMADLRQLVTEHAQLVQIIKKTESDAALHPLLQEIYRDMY
Sequence of human Peroxisome Proliferator-activated Receptor delta (PPARd), PPARD (gene 5467) (Q03181 whole entry, looked up, the tested form may be a part): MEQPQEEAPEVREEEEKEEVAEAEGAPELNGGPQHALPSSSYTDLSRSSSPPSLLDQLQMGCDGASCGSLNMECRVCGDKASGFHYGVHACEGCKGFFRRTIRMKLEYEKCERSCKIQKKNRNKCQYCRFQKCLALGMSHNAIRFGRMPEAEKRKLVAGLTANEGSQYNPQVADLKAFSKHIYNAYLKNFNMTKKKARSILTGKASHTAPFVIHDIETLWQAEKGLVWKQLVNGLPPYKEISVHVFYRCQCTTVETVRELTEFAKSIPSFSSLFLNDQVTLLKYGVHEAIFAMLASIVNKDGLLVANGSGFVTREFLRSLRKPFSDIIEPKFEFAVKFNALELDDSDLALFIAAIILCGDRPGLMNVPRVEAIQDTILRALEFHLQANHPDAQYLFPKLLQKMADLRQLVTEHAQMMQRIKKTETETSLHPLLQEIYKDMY

As to `Nn1cnnc1`, the result in test [1], in test [2], in test [3], in test [4], in [5] and in test [6] was inactive. Also, the result in [7], in test [8], in test [9], in test [10], in [11] and in test [12] was inactive. Also, the call in test [13], in test [14] and in [15] was inactive.

In the case of `CCCCCCCCCC[N+](C)(C)CCCCCCCCCC`, the result in [1], in test [3], in test [11], in test [16], in test [15] and in [17] was inactive. The outcome in test [18] was inactive. For the same molecule, the AC50 in test [2] was 7.82 µM (active); in test [4], 3.63 µM (active); in test [5], 3.99 µM (active); in [6], 100 µM (active); in test [7] it was 4.21 µM (active); in [8], 2.43 µM (active). The AC50 is 6.12 µM (active) in [9], 4.08 µM (active) in test [10], 6.48 µM (active) in test [12] and 1.8 µM (active) in [14].

Take `O=C(O)C(F)(F)C(F)(F)C(F)(F)C(F)(F)C(F)(F)C(F)(F)C(F)(F)C(F)(F)C(F)(F)F`: the result in test [1], in [2], in test [3], in test [5], in [6] and in [7] was inactive. Besides, the outcome in [8], in [9], in test [19], in [12], in [13] and in [16] was inactive. For the same molecule, the call in test [17], in test [18] and in [20] was inactive. The AC50 in test [4] was 59.6 µM (active) and 12.3 µM (active) and 24.7 µM (active); in test [5], 45.5 µM (active) and 50 µM (active); in [6] it was 46.9 µM (active) and 69.4 µM (active); in [7], 51.8 µM (active) and 50.7 µM (active); in test [8], 46.2 µM (active) and 51.4 µM (active); in test [9], 56.8 µM (active) and 53.1 µM (active). For the same molecule, the AC50 in test [10] was 29.9 µM (active) and 49.3 µM (active) and 51.1 µM (active); in test [11], 33.4 µM (active) and 24.7 µM (active) and 23.9 µM (active); in test [12] it was 46.5 µM (active) and 58.4 µM (active); in [14], 36.3 µM (active) and 46.6 µM (active) and 45.4 µM (active); in [15], 52.1 µM (active) and 12.9 µM (active); in [17], 45.7 µM (active) and 60.9 µM (active). Further, the AC50 in test [18] was 33.4 µM (active).

By AC50 is commonly meant the concentration at which the activity in the assay is half-maximal.

For the origin of these results see PubChem BioAssay (EPA / NIEHS).
